D1 potentiator: Potentiators of Human D1 Dopamine Receptor: qHTS | HEK293 TREx D1 cells, calcium flux, dopamine EC20 potentiation | potentiation, % at 10 µM | 0.036% of 360,000 active | AID 504651, 2011; in the data active = potentiation above about 30%; also: 0% is about no effect
Target sequence (P21728 whole entry, looked up): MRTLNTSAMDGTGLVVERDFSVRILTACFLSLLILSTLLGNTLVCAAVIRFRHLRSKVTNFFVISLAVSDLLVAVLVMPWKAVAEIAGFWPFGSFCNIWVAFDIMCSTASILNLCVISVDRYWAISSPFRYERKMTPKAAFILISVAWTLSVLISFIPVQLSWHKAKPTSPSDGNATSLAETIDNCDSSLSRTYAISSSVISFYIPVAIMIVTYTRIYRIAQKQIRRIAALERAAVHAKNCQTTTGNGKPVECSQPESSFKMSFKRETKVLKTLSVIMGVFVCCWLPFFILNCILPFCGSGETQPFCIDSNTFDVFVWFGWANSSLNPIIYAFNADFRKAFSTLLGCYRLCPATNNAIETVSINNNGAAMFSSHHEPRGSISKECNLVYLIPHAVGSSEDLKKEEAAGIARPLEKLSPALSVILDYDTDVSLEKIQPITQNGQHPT
D1 antagonist: Antagonist of Human D 1 Dopamine Receptor: qHTS; activity change, negative = inhibition, % at 10 µM; AID 504652, 2011; HEK293 TREx D1 cells, calcium flux, dopamine EC80; hits give low values; D(1A) dopamine receptor (Homo sapiens), P21728; 3.2% of 360,000 active; in the data active = activity change below about -30%; also: % is scaled to controls: 0 for no effect and ±100 for the full control effect
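Tetracycline-induced HEK293 T-REx cells with force-coupled D1 receptor were loaded with a no-wash calcium dye. Compound was added after a 10 s baseline and read kinetically for 180 s; EC80 dopamine was then added and calcium flux followed another 180 s.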
TRHR agonist: qHTS for Small Molecule Agonists and Allosteric Enhancers of Human TRH Receptor: Primary Screen for Agonists | TRHR cells, calcium flux fluo-8, FDSS agonist mode | activation, % at 2 µM | 0.18% of 360,000 active; also: 0% is about no effect
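In this calcium-flux screen, cells bearing human TRHR are dye-loaded with fluo-8, baselined for 10 cycles, then exposed to library compounds; positive kinetic calcium responses during the agonist phase mark hits, with TRH as control.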
TRHR PAM: qHTS for Small Molecule Agonists and Allosteric Enhancers of Human TRH Receptor: Primary Screen for Enhancers; TRHR cells, fluo-8 calcium fluorescence, EC20 TRH enhancement; enhancement, % at 2 µM; 0.66% of 360,000 active; AID 493056, 2011; in the data active = enhancement above about 30%; also: 0% is about no effect
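Enhancer read-out: after compound pinning and an initial kinetic agonist-mode read, an EC20 of TRH (10 nM final) was injected and fluo-8 calcium signal (Ex 480/Em 530) followed at 1 s/cycle for 100 cycles in TRHR-expressing cells.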
D1 ag: Allosteric Agonists of the Human D1 Dopamine Receptor: qHTS; D(1A) dopamine receptor (Homo sapiens), P21728; HEK293 T-REx D1 cells, calcium flux, agonist mode; activation, % at 2 µM; 1% of 360,000 active; AID 504660, 2011; also: 0% is about no effect
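Tetracycline-induced HEK293 TREx D1 cells, force-coupled to calcium signalling, were dye-loaded with a no-wash calcium kit. Compound was pin-added after a 10 s baseline. Fluorescence was read kinetically at 1 cycle/s for 180 s, with calcium rises flagged as agonism.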
Starred values were filed as active, the others as inactive; x = no result given. Only some compounds are listed: those with a hit (about 4.6% of all), similar ones and a draw of the others. Rule as the data show it, unless noted: active = activation above about 30%; inactive = the rest.

SMILES	D1 potentiator	D1 antagonist	TRHR agonist	TRHR PAM	D1 ag
CCOc1ccccc1CNC(=O)c1oc2c(c1C)-c1[nH]ncc1CC2	-1	11	0	11	5
Cc1ccccc1CN1C(=O)c2ccccc2Sc2ccc(C(=O)NCCc3ccccc3)cc21	1	18	1	2	1
N#Cc1ccc(-c2cccs2)nc1SCc1ccc(Cl)cc1Cl	-5	-6	1	-4	2
COC(=O)c1ccc(C(=S)NCC2(N(C)C)CCCCC2)cc1	-4	-30*	8	-8	77*
Cc1ccc(S(=O)(=O)N2[C@@H](c3cccc(Cl)c3)C(C(=O)O)=CC[C@H]2c2ccc(C(C)C)cc2)cc1	-12	-35*	0	-6	7
O=C1C=CC(=O)N1Nc1ccc(Br)cc1	-5	5	1	33*	9
COCc1cc(C)nc(OCC(=O)N/N=C/c2ccccc2)c1C#N	-1	-5	-2	2	9
COc1ccccc1NS(=O)(=O)c1cccc(C(=O)OCC(=O)Nc2cc(C)on2)c1	-6	-32*	1	0	2
CC(C)c1nnc(NC(=O)c2cccs2)s1	-17	-53*	1	1	2
Cc1ccc(S(=O)(=O)N(C)c2ccc(OCc3cccc(C)c3)cc2)cc1	-1	12	3	-8	38*
Cc1cccc(C(=O)NC(=S)NNC(=O)COc2c(C)cccc2C)c1	-4	-25	8	8	137*
N#Cc1cc([N+](=O)[O-])ccc1N1CCN(c2ccccc2O)CC1	-13	-30*	1	-4	24
CC(=O)N1CCc2cc(S(=O)(=O)N3CCN(S(=O)(=O)c4c(F)cccc4F)CC3)ccc21	4	-6	-2	7	1
CCN(CCCNC(=O)CN1N=C(c2ccc(OC)cc2)CCC1=O)c1cccc(C)c1	-4	-40*	-1	-6	0
Cc1c(Cl)cccc1NC(=O)c1ccc(NC(=O)N2CCSc3ncccc32)cc1	-2	-6	-1	3	2
Cc1ccc2nc(-c3ccc(NC(=S)NC4CC(C)(C)NC(C)(C)C4)cc3)sc2c1	-3	-3	0	1	41*
CCOCCc1nn2c(=O)cc(COC(=O)C(CC)c3ccccc3)nc2s1 (stereo unspecified)	-3	-11	0	-9	9
OCCN1CCN(c2nc(NCc3ccco3)c3ccccc3n2)CC1	-6	-5	0	-2	3
Cc1cc(OCC(=O)Nc2ccc(S(=O)(=O)N3CCN(C)CC3)cc2)cc(C)c1Cl	-6	-70*	1	-11	10
CCCCNC(=O)CCCCC(=O)N/N=C/c1cccc(Cl)c1	-3	-29	-3	31*	1
CCOc1ccccc1NC(=O)Cn1c(=O)n(CCCCC(=O)NCCCOC)c(=O)c2ccccc21	-1	6	-1	4	-2
C=C(C)C(=O)Nc1cccc(C2=NOC3(C2)C[C@@H](C(N)=O)N(C(=O)c2ccc(OC)cc2)C3)c1 (stereo partly specified)	-7	-33*	0	6	1
Cc1ccc(OCCn2c(C)nc3ccccc32)cc1	-12	-45*	-1	-12	14
Cc1[nH]c2ccccc2c1CN1CCC(Cc2ccccc2)CC1	1	-63*	-3	1	90*
CCCCCCc1cc2cc(/C(N)=N/NC(=O)c3ccncc3)c(=O)oc2cc1O	-1	x	122*	28	114*
SMILES	D1 potentiator	D1 antagonist	TRHR agonist	TRHR PAM	D1 ag
CCOc1ccc(CNC(=O)C2CCN(c3nc4ccccc4nc3C(F)(F)F)CC2)cc1OC	-1	-2	0	4	1
O=C(NC(=S)Nc1cccnc1)c1cc2ccccc2o1	-2	-45*	0	0	2
CCNC(=O)C(=O)Nc1ccc(OC)c(Cl)c1	-4	-14	0	-5	12
COc1ccc(S(=O)(=O)N2CCN(CCOc3ccc(Br)cc3)CC2)cc1OC	-3	-9	1	15	4
CCc1c(C)c2ccc(O)c(CN3CCN(c4cc(Cl)ccc4C)CC3)c2oc1=O	-1	-4	0	3	0
COC(=O)Cn1c2nc3ccccc3nc2c2cccc(C)c21	-9	17	0	2	0
COc1ccc(NC(=O)c2c(NCc3ccc(N(C)C)cc3)sc3c2CCC3)cc1	-2	2	0	-6	1
N#Cc1nc(Nc2cc(F)cc(F)c2)nc(Nc2cc(F)cc(F)c2)n1	-2	-20	-2	7	2
CCOc1ccc(CNC(=O)c2cc3cc(S(=O)(=O)N4CCCCC4)ccc3n2C)cc1	-2	-2	1	10	8
Cc1oc2ccc(O)c(CN(C)C)c2c1C(=O)c1ccccc1	0	8	0	4	0
Cc1ccc(CNC(=O)c2ccc(CSCc3ccccc3C)o2)cc1	-3	-13	2	-1	26
Cc1ccccc1Oc1cc(NC(=O)CCCn2nc(C)c([N+](=O)[O-])c2C)cc([N+](=O)[O-])c1	-5	-22	0	-1	1
N#Cc1c(N)n(CCc2ccc(F)cc2)c2nc3ccccc3nc12	-8	-18	0	2	0
COc1ccc(C)cc1Nc1n[n+](-c2ccccc2)c(-c2ccc(OC)c(OC)c2OC)s1	-18	-37*	-1	-6	1
N#Cc1nc(Cc2cccc3ccccc23)oc1NCCCN1CCOCC1	-11	-42*	0	16	8
Cc1ccc(C(=O)NCCC(=O)N2CCOCC2)cc1	-5	-37*	1	1	1
Cc1cccc(OCC(=O)O/N=C(\N)c2ccc(Cl)cc2)c1	0	-43*	1	26	-1
Cc1cc(C)c2c(=O)n(CC(=O)NC3CCCC3)sc2n1	2	8	0	-3	9
C/C(Cn1cnc([N+](=O)[O-])n1)=N\NC(=O)c1ccccc1	1	-13	0	-3	3
CCn1nc(-c2ccccc2)c(-c2ccccc2)c(C(=O)Nc2ccccc2C(N)=O)c1=O	0	-42*	0	-5	7
Cc1ccc(S(=O)(=O)/N=C2/NC(=O)/C(=C/c3cccnc3)S2)cc1	2	-35*	0	6	3
Cc1oc(C)c2c(=O)cc(-c3ccc4c(c3)OCO4)cc(OC(=O)c3ccccc3Br)c12	-2	2	1	-7	4

Source: PubChem BioAssay (National Center for Advancing Translational Sciences (NCATS))
